Laboratory results: the supplement of paper PMC3334620
In all, about 33,000 sequences were measured (“E-score (-0.5 to 0.5)”: median about -0.0014, highest 2% from about 0.25 on). The list comes from a sample in which the highest values are over-represented; it also holds similar and randomly drawn sequences.

Target: T1, Cad1 (UniProt P24813)
T1 sequence: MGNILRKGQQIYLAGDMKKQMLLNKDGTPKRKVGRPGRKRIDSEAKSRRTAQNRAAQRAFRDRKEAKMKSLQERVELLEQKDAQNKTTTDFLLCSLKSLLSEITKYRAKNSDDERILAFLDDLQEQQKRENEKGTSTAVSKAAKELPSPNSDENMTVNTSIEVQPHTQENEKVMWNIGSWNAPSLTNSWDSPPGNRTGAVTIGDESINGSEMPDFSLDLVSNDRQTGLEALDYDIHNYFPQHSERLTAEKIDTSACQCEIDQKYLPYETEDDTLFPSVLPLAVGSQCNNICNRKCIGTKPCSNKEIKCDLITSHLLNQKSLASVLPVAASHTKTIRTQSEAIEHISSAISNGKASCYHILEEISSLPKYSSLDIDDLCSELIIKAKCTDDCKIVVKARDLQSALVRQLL
Assay: PBM E-score (8-mer binding enrichment) (E-score (-0.5 to 0.5)); higher = stronger / more preferred TF binding
Conditions: protein concentration: 100 nM; construct: GST-full length
Outline: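 Using PURExpress in vitro transcription/translation, GST-tagged yeast transcription factors were made in full-length or DNA-binding-domain form. These were applied at about 100-200 nM to double-stranded universal all-10-mer Agilent arrays, and bound protein was detected with fluorescent anti-GST. Scans were normalised with masliner before the Universal PBM Analysis Suite assigned E-scores to ungapped eight-base words pooled with their reverse complements.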

Sequence | PBM E-score
CTAAGCAA | 0.0503
AAATACTA | 0.0416
AATAAACT | 0.12
CTGACCAA | 0.276
GGCCTTGA | 0.0013
GAGGTCGA | -0.153
AATTACGA | 0.148
AATCTCAT | 0.0796
CGAACGCC | -0.0886
AGTCGCGA | 0.285
CTAGCCCC | -0.0928
CCCAAGAA | 0.0477
CGGACGAC | -0.0294
AGAGTATC | -0.0123
AAATAAAA | -0.0112
GCATGACA | 0.0476
GTTACGTA | 0.0792
ATTCAATC | 0.263
GTCTGCGA | 0.0486
AACGCGCA | 0.189
GATTTCGC | 0.28
CAAGGGAC | -0.0828
TAACATAA | 0.287
AATTCGGG | 0.0637
GTAATTAC | 0.33

Sequence | PBM E-score
CGAGGTGC | 0.142
AGTTTGGC | 0.109
CTTGCGAA | 0.184
GTCATGAA | 0.0483
CAAACACG | 0.126
ACACAATC | 0.0563
TGAAAGAA | 0.253
AATCTAGC | 0.08
AATTACAG | 0.161
ATCAGAGA | -0.0164
AGGATCCC | -0.144
ATATCGCC | 0.0776
ACTGGGAA | -0.0452
AAGCGCTT | 0.421
CATATCGC | 0.0925
CATCCGTC | -0.00289
CCTCCTTC | -0.165
CGAGCTTA | 0.214
CGCAGCAC | 0.0114
AACGGATT | 0.317
ATAGTGTA | 0.0723
ATCAGAAG | -0.0366
AGCGGACC | -0.113
AACTTATT | 0.142
ACAGCTAT | -0.0503

Sequence | PBM E-score
ATTTAATG | 0.213
GCAGTTAC | 0.128
CGTAATCC | 0.191
AAGGGACG | -0.195
CTTTAGTA | 0.174
CACTGGCA | -0.0733
ATATAATG | 0.0839
GTTGCTTA | 0.261
CACAAGTA | -0.0393
GTTAGTGA | -0.0153
CTGAAGAA | -0.18
CGATATTC | 0.173
ATAGGCAT | -0.202
CATATCAG | -0.00093
AGGAATTG | 0.0938
CTTATTAC | 0.218
ATTTTCCC | 0.00868
GCTTATAA | 0.235
GTATCTGA | 0.0184
CGTCCGAA | 0.1
AAACATAT | 0.25
ATATAGAA | 0.00309
ACATTTAA | 0.253
GGCATGCC | 0.00621
AATGTAAG | 0.264

Sequence | PBM E-score
ATTAATTG | 0.313
ATACACCA | 0.12
CTATATAA | 0.0617
CCCTACAA | -0.14
GACTAGTA | -0.117
GTCGGATA | 0.0779
ATGCTTAC | 0.112
AACTTGAT | 0.268
GGCCAATA | 0.0295
CTGTCCGA | 0.189
ATGACATA | 0.267
ACAAACAC | 0.262
GCTTTGCC | -0.183
ACGCTGAC | 0.3
TCTAAAAA | -0.0235
ATAATAAA | 0.243
ATTAATCA | 0.436
AAGTCCTC | -0.0441
CATTTCGC | -0.15
CTTATATA | 0.331
ATAAATAA | 0.239
CTGTCGGC | -0.107
AGTACACA | 0.0961
CACAAATG | -0.0179
GTTAACTA | 0.274

Sequence | PBM E-score
CCCTTGAC | -0.197
AAAATAAC | -0.0367
AGGAAGTC | -0.225
CTATTAAA | 0.00283
GGAATCGA | 0.00927
ATCGATCG | 0.188
AACTAATA | 0.351
GAAAGTAC | -0.0278
CGACTTAA | 0.0481
GGCGCACA | 0.00969
GTAAGCAC | 0.163
AGCAGATC | 0.256
AAGAGCTG | 0.0198
ACCACGGA | -0.141
AATTGTAC | 0.252
GTTCGTAA | 0.119
CTTAAGGA | 0.0352
GCATTTAA | 0.0157
ACGAAAAG | 0.0611
GATCGCGC | 0.118
ATTCGCAC | 0.00983
GATAATAA | 0.0805
CCTTAGTA | 0.0752
ATTGCGCA | 0.103
ATGATATG | 0.29

Sequence | PBM E-score
GTTGTACA | 0.286
ACCAAAAT | 0.0849
AAATGATA | 0.214
ACCAATAC | -0.106
CTAACGAA | 0.153
CAATATAC | 0.0244
ACATGGAT | 0.0578
ACACAGAT | 0.0606
CGAGCGAG | 0.258
TATGCGCA | 0.0953
AAGATCCA | -0.089
TCGTCTAA | -0.0389
GCACGTGC | 0.32
AGATCAGG | -0.128
ATAAATTA | 0.364
GCGTAATA | 0.142
AATCAGCT | 0.274
TAATATGA | 0.133
GTAAATTA | -0.053
CCATTCTC | -0.114
CTGAGTAA | 0.254
CTAACGGA | 0.294
ACTATTAC | 0.149
AAACAAAA | -0.0143
ATATTAAA | 0.385

Sequence | PBM E-score
ATGATTAG | 0.094
AAACGATA | 0.128
CTCAGCAC | 0.0326
CTGATTAC | 0.334
CAGAGCAA | -0.0906
GCACCAAA | -0.0001
CATTAAGC | 0.0681
ACTACCGG | -0.231
CATACATA | 0.161
AAAGCCAA | -0.0764
CTTAGTCA | 0.38
TTACTAAA | 0.374
GCGGTAGA | -0.0737
CTTACAAC | 0.118
ACCAAAAC | -0.0311
GTGCCGAA | -0.0386
CAGAATGG | -0.00601
ATGCGCAA | 0.107
GTGACTGA | 0.157
CCGCCCTA | -0.00222
GGCCTCAA | -0.0369
CTTCGTTA | -0.0282
GAATCAAA | 0.0378
ATTGTTAA | 0.0122
AAAGATAG | 0.00786

Sequence | PBM E-score
AATCCGAC | 0.00376
TCGCAGAA | -0.192
CCCTCCCG | -0.226
CTAATATA | 0.239
CTGTCACA | 0.0656
CAATCGGA | 0.259
CTGATTTC | 0.182
CTATAGCA | -0.0148
GCAATTGC | 0.33
ACTCTAAG | -0.094
CTTATCAA | 0.256
TAACTTAA | 0.259
TAACGAAA | 0.26
CCAAATAA | 0.15
ATTAGCAA | 0.304
CGTATTAG | 0.165
GTCCGTTA | 0.199
ATAACTAA | 0.146
ACATACGA | 0.117
AAATTAGA | 0.191
GACTATCC | -0.0732
CAGAGGGC | -0.213
CCAGGACA | 0.0769
TCAGAAAA | -0.145
AACGACCT | -0.0376

Sequence | PBM E-score
CAATATAG | 0.101
CATATTAC | 0.225
ATGCATCA | 0.308
CAAGTCCA | -0.0962
CTTGAATA | 0.118
ATAAGCCA | 0.063
CGTTGCTA | 0.103
CTAACACC | -0.0338
GATATTCA | 0.0631
TCTTAACA | 0.0995
AAATTATA | 0.237
AGCTTGAG | -0.123
CTAGACCA | 0.00762
GATATACA | 0.0899
AATTTCTG | 0.0718
TGACCGCA | 0.0752
CGCGCGAG | 0.302
TAAATATA | 0.277
ATGCGCAG | -0.0137
